Compound activity deposited in PubChem BioAssay by several laboratories.
Rows were chosen to be rich in hits. Some 27% of all compounds tested hit in one or more screens of this group.
CYP2C9 act = increases human cytochrome P450 2C9 activity; 96,000 tested, 1.4% active; activation factor at 5 µM; P11712; recombinant CYP2C9, luciferin-H conversion, luminescence; active compounds read high; factor 1 = untreated enzyme, 0 = blocked; AID 1024;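 active = activation factor of 2 or more for CYP2C9 at a 5 µM dose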
CYP2C19 inhib = inhibitors of human CYP2C19; P33261; CYP2C19 Supersomes, luciferin-H EGE luminescence, 30 min; inhibition, % at 5 µM; 96,000 tested, 21% active; AID 778;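 active = CYP2C19 inhibition above a set limit at 5 µM in the primary screen, cut at about 50% in these data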
CYP2C9 inhib = inhibitors of human CYP2C9 | CYP2C9 Supersomes, luciferin-H conversion, luminescence | inhibition, % at 5 µM | 96,000 tested, 20% active;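 active = blocking of liver enzyme CYP2C9 beyond about 50% at 5 µM, limit read from the data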
CYP2C19 act = cytochrome P450 2C19 (human) activation | P33261 | recombinant CYP2C19, luciferin-H EGE luminescence; active compounds read high; 0 = fully inhibited enzyme, 1 = untreated enzyme | activation factor at 5 µM | 96,000 tested, under 10 active | AID 1025;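 active = activation factor of at least 2 at 5 µM in the primary screen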
Cav3 T inh = inhibitors of human Cav3.2 T-type calcium channel; O95180; Cav3.2-expressing cells, Fluo-4 calcium fluorescence FDSS; active compounds read low; B-score at 10 µM; 100,000 tested, 4% active;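 active = single-dose well whose peak fluorescence ratio is a statistical outlier from its plate by either plate-standardised score or position-corrected B-score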
A number is an active result; n = inactive; x = no result shown.

SMILES	CYP2C9 act	CYP2C19 inhib	CYP2C9 inhib	CYP2C19 act	Cav3 T inh
CCCN(CCC)C(=O)CSc1nc2ccsc2c(=O)n1NC(=O)c1ccccc1	n	n	66	n	n
Cc1ccc(C)c(OC(=O)c2ccncc2)c1	x	x	x	x	n
Brc1ccc(-c2nn3c(Cc4ccccc4)nnc3s2)o1	n	68	n	n	n
Cc1cc([N+](=O)[O-])nn1CC(=O)NNC(=S)Nc1ccc(Cl)cc1	n	n	n	n	n
COc1ccc([C@@H]2C=C(C(=O)O)O[C@H](OCCCCO)C2)cc1	x	x	x	x	n
Brc1ccc2ncnc(NCc3ccccc3)c2c1	n	74	n	n	n
CCCCOc1ccc(C(=O)OC2CC(C)N(C)CC2C)cc1 (stereo not drawn)	n	n	n	n	n
COc1ccc(OC)c(-n2nnnc2SCC(=O)Nc2ccc3c(c2)OCCO3)c1	n	n	n	n	n
CN(C)c1ccc(-c2cc([C@H]3[C@@H]4C=CCC[C@@]4(C)C(=O)N3Cc3ccccc3)ccc2F)cc1	x	x	x	x	n
Clc1ccccc1C(c1nnnn1Cc1ccco1)N1CCN(Cc2ccco2)CC1 (stereo not drawn)	n	96.5	n	n	n
Clc1ccc(Cn2ncc3c(NCc4ccco4)ncnc32)c(Cl)c1	2.8	n	n	n	-5.8
CC(C)(C)c1ccc(OC(=O)c2ccc3nsnc3c2)cc1	n	n	n	n	-3.46
CCCCCn1c(N)c(-c2nc3ccccc3s2)c2c([N+](=O)[O-])nn(C)c(=O)c21	n	n	69.9	n	n
O=C(CN1C(=O)CC(c2ccco2)Sc2ccccc21)NCc1ccc2c(c1)OCO2 (stereo not drawn)	n	94	86	n	x
Cc1ccc(S(=O)(=O)Cc2nc3ccccc3c(=O)[nH]2)cc1	n	85	n	n	n
C=CCC(COCc1ccccc1)NS(=O)(=O)c1ccccc1Br (stereo not drawn)	x	x	x	x	n
COc1cc2[nH]c(=O)n(CCCCCC(=O)NCCc3c[nH]c4ccccc34)c(=O)c2cc1OC	n	64	67	n	n
Cn1cc(CC(=O)NCCCN2CCCC2=O)c2ccccc21	2.4	n	n	n	n
O=C1OCC2=C1C(c1ccc3c(c1)OCO3)Sc1ccccc1N2 (stereo not drawn)	n	96	70	n	n
Cn1nc(-c2ccccc2)c(C(=O)Nc2ccc(C(F)(F)F)cc2)c1Cl	n	n	n	n	n
COC(=O)[C@H](C)NC(=O)NCc1ccccc1F	n	n	n	n	n
Cc1c(C(=O)Nn2cnnc2)oc2ccccc12	n	74.3	n	n	n
COc1ccc(O)c(-c2[nH]ncc2C(=O)c2ccccc2C)c1	n	90	87	n	n
CCOC(=O)C1CCCN(C(=O)c2sc3nc(-c4ccc(OC)cc4)cn3c2C)C1 (stereo not drawn)	n	n	n	n	x
O=C(NCc1ccco1)c1cnn2c(C(F)(F)F)cc(-c3ccccc3)nc12	n	n	n	n	n
SMILES	CYP2C9 act	CYP2C19 inhib	CYP2C9 inhib	CYP2C19 act	Cav3 T inh
COc1ccc(C)cc1S(=O)(=O)N(CC(=O)N1CCCC1)c1ccccc1	n	n	89	n	n
c1cnc2ccc(C(c3nnnn3C3CCCC3)N3CCN(c4nc5ccccc5s4)CC3)cc2c1 (stereo not drawn)	n	70	88	n	-3.9
CN(C)c1ccc(-c2ccncc2)cc1	n	97.5	n	n	x
O=C(CSc1nnc(-c2ccccc2NC(=O)c2ccccc2)o1)OC1CCCCC1	x	x	x	x	n
CC(C)=CCc1c(O)c(CC=C(C)C)c2c(c1O)-c1cc(O)c(O)cc1CC2	x	x	x	x	n
Cc1cc(C)nc(SCC(=O)c2cc3ccccc3oc2=O)n1	n	58	n	n	x
O=C(Oc1ccccc1C(=O)Oc1ccccc1)c1ccco1	n	n	n	n	n
COc1nc(NC(C)(C)C)nc(Oc2ccc(=O)n(-c3ccccc3)n2)n1	n	n	56	n	n
Cc1ccc(Nc2nc3c([nH]2)c(=O)n(C)c(=O)n3C)cc1	n	n	60	n	n
Cc1csc(SCc2c(C(=O)O)oc3ccccc23)n1	x	x	x	x	n
CCCCOc1ncnc2c1[nH]c1ccccc12	n	n	n	n	n
CCOC(=O)CC1ON(C)C(=O)N1c1ccc(Cl)cc1Cl (stereo not drawn)	n	99	n	n	n
COc1ccccc1N1CCN(C(=O)C2CCN(S(=O)(=O)N3CCOCC3)CC2)CC1	n	n	n	n	n
O=C(O)Cn1c(SCCOc2ccccc2F)nc2ccccc21	n	n	70	n	-5.3
COc1ccc(N2C(=O)C3CCCN3C2=O)cc1 (stereo not drawn)	n	n	n	n	n
O=C(Nc1ccc(S(=O)(=O)N2CCc3ccccc3C2)cc1)C1CCCO1 (stereo not drawn)	n	n	n	n	-3.9
O=C1C2C(C(=O)N1c1ccncc1)C1C=CC2C12CC2 (stereo not drawn)	n	92	75	n	n
CCNC(=O)CC1SC(=Nc2cccc(Cl)c2C)N(C)C1=O (stereo not drawn)	x	x	x	x	n
CCOC(=O)c1c(C)[nH]c(C)c1C(=O)Cn1nnc(-c2ccccc2C)n1	x	x	x	x	-10.1
CC(=O)c1nn(-c2cccc(Cl)c2)cc1C(=O)c1ccco1	n	n	n	n	n
COc1ccc2c(Cl)c(C(=O)NN)sc2c1	n	81.7	56.5	n	n
Cc1ncc([N+](=O)[O-])n1CCOC(=O)Nc1ccc(Cl)c(Cl)c1	n	n	n	n	n
C/C(Cn1nc([N+](=O)[O-])cc1C)=N\NC(=O)c1cccc(Br)c1	n	59	n	n	n
CC1=C(C(=O)OC(C)C)C(c2c(O)ccc3ccccc23)NC(=O)N1 (stereo not drawn)	n	86.4	n	n	n
CCOC(=O)N1CCC(NC(=O)c2ccc3c(=O)n4c(nc3c2)CCCC4)CC1	n	n	n	n	n
SMILES	CYP2C9 act	CYP2C19 inhib	CYP2C9 inhib	CYP2C19 act	Cav3 T inh
O=C(CSc1nc2ccccc2c(=O)n1CCCO)NCc1ccccc1	n	n	n	n	n
O=S(=O)(Nc1ccc2c(c1)OCCO2)c1cccs1	n	n	n	n	n
O=C1Nc2ccc(S(=O)(=O)N3CCCC3)c3cccc1c23	n	83.2	n	n	n
Cc1ccc(SCCC(=O)N2CCOCC2)cc1	n	95.1	n	n	n
CCN(CC)S(=O)(=O)c1ccc(-c2nnc(SCC(=O)N3CCc4ccccc43)o2)cc1	n	n	66	n	n
CCS(=O)(=O)N1CCC(C(=O)c2ccc(Cl)cc2)CC1	x	x	x	x	n
Cc1ccc(-n2ncc(C(=O)O)c2C2CCN(C(=O)OC(C)(C)C)CC2)cc1	n	n	n	n	n
